Out of some 48,000 compounds screened, about 13,000 (27%) showed an effect of 50% or more. The list shows a part of the results.
Tested on: Wolbachia pipientis
Assay: Anti-Wolbachia Cell-Based Screen
Type: functional
Parameters: scale not given: in the data most compounds retested in dose-response had high values
Conditions: 5 µM

Structure (SMILES)	Percent Effect [%]
O=C(Nc1cc(-c2ccccn2)no1)C1CC1	-13.86
O=C(O)C(F)(F)F.O=C(O)[C@]12CCCN(Cc3ccsc3)C[C@H]1CN(c1ncccn1)C2	0.06928
CCOCC(C)(C)NC(=O)Nc1cc(F)ccc1OC	-3.533
CN(Cc1nc(-c2cccnc2)no1)C(=O)c1cccn1C	-3.845
Cc1cccc(C)c1OC1CCN(Cc2ccn(C)c(=O)c2)CC1	80.01
CCC(=O)N1CCC(c2nc(N3CCOCC3)ncc2S(C)(=O)=O)CC1	98.3
CN(C)CC(c1ccccc1)N(C)C(=O)c1cccc(NCC(=O)O)c1 (stereo not drawn)	104.1
CC(C)NC(=O)c1nc2c(s1)CCCN2c1ccccc1	7.229
CN(C)CCN(Cc1ccc(C(F)(F)F)cc1)C(=O)c1cc[nH]n1	-18.8
CN(Cc1cccnc1)Cc1cn2c(n1)CN(C1CCOCC1)CC2	108.1
CC1CCCCN1C(=O)Cn1cnc(C#N)n1 (stereo not drawn)	-6.637
Cc1ccc(C)c(CNC(=O)NC(C)(C(=O)O)c2ccco2)c1 (stereo not drawn)	3.789
COc1ccc(S(=O)(=O)C(F)(F)F)cc1NC(=O)CSC	25.38
NC(=O)CN1C(=O)CO[C@H]2CN(Cc3ccccc3)C[C@H]21	-7.855
Cc1csc(CNc2cccc(OCCN3CCCC3)c2)n1	-3.385
Cc1cc(C[C@@H]2CCC[C@H]2NCc2ccccc2C)on1.O=C(O)CC(O)(CC(=O)O)C(=O)O	135
Cc1oc(C(=O)O)cc1S(=O)(=O)Nc1ccc(Cl)cc1F	103.2
Cn1ncc(NC(=O)Cn2ccc(-c3ccc(F)cc3)n2)n1	6.673
CCc1nc(CCn2cc(-c3nccn3C)nn2)no1	-10.63
CC(=O)N1CC2(CCN(C(=O)C3CC3)CC2)c2cc(C)ccc21	-2.981
Fc1cccc(OC2CCN(CCn3cc4ccccc4n3)CC2)c1	89.5
COCCN1CCN(CC(=O)NC2(C#N)CCCC2)CC1	5.801
COc1ccnc(CN2CCC=C(C(C)NC(C)=O)C2)c1OC (stereo not drawn)	-37.4
CS(=O)(=O)N1CCCC12CCCN(S(=O)(=O)c1cccc(F)c1)C2 (stereo not drawn)	85.55
CN(C)C(=O)COCc1nnc2n1CCN(Cc1ccsc1)C2.O=C(O)C(F)(F)F	3.675

Structure (SMILES)	Percent Effect [%]
COc1ccc(Br)cc1CN(C)c1nc2c(cnn2C)c(=O)[nH]1	-19.59
CCNc1cc2c(nn1)CCN(C(=O)c1ccc(-n3cccn3)nc1)C2	97.41
Cc1ccc(CN2CCC3(CCCN(Cc4ccc(F)c(F)c4)C3)C2)o1 (stereo not drawn)	-5.305
O=C(Cn1cccn1)N1CCC(Oc2cnccn2)CC1	4.434
Cn1nnc2c1CCN(S(C)(=O)=O)C2COCc1ccccc1 (stereo not drawn)	-3.39
CC(C)c1nnc2n1CCN(C(=O)c1ccnc(N(C)C)c1)C2	-1.642
O=C(CC1CCCC1)N1CCN2C[C@@H](CO)[C@H](c3ccccc3)[C@H]2C1	76.76
CCc1cnc(C)nc1NCCNc1nc(C)cc(=O)[nH]1	-6.452
CN1CCN(CCCNS(=O)(=O)Cc2ccccc2F)CC1	-19.52
CS(=O)(=O)N1CCCC12CCCN(S(=O)(=O)c1ccc(F)c(F)c1)C2 (stereo not drawn)	90.35
O=C(N1CCOCC1)N1CCCC1c1nc(-c2ccccn2)no1 (stereo not drawn)	12.43
CNC(=O)CS(=O)(=O)Cc1coc(-c2ccc(OC)cc2)n1	-17.74
CCSc1nc(N)c(NC(=O)c2ccc(C)cc2)c(=O)[nH]1	-2.31
Cc1cc(N(C)C)nc(C2CCNC2)n1.Cl.Cl (stereo not drawn)	120.8
FC(F)Oc1ccc(NCc2nc(C3CC3)no2)c(OC(F)F)c1	6.863
CCS(=O)(=O)CC(=O)NC(c1ccccc1)C1CCCC1 (stereo not drawn)	90.5
Cc1cccc(C)c1OCCCN1CCC(n2cncn2)CC1	115.1
CC1(Cc2ccc3c(c2)OCO3)CCCN(S(=O)(=O)N2CCCC2)C1 (stereo not drawn)	-20.92
COc1ccc(NC(=O)CCC2CCCN(Cc3ncon3)C2)cc1Cl (stereo not drawn)	9.109
CC(C1CCN(Cc2ccc(N(C)C)nc2)CC1)N1CCOCC1 (stereo not drawn)	11.4
CC(C)n1cnnc1CN(C)Cc1ccc(CN(C)S(C)(=O)=O)o1	-6.062
CCSCCNC(=O)c1ccc(S(=O)(=O)N2C[C@@H]3C[C@H]2CN3)cc1	-8.721
CNC(=O)CNC(=O)Nc1ccc(F)c(Br)c1	3.521
CCCc1cc(C(=O)NCCC2=CCCCC2)[nH]n1	-0.1472
CN1C[C@@H](N)C[C@H]1C(=O)N1CCC(CCCc2ccccc2)CC1	99.37

Structure (SMILES)	Percent Effect [%]
CN1CCN(Cc2cnc3n2CCN(C(=O)c2ccncc2)C3)CC1	9.234
CC(C)c1noc(CCC(=O)N(CC2CCOC2)C2CC2)n1 (stereo not drawn)	6.067
Cc1noc(C)c1CN1CCn2cc(CNc3ccccn3)nc2C1.O=C(O)C(F)(F)F.O=C(O)C(F)(F)F	109
Cc1cccc(CS(=O)(=O)c2nnc(N3CCOCC3)s2)c1	-9.139
Cc1nc(C(=O)N2C[C@@H]3CN(S(C)(=O)=O)CCO[C@@H]3C2)cs1	-14.32
Cc1nnc(CSc2ccccn2)o1	-5.067
COc1ccc(C(=O)NC2CCN(c3ncccn3)CC2)cc1F	13.96
COCC(=O)N1CCC(C)(c2cc(O)[nH]n2)CC1	115.4
Cc1ccccc1C1(C(=O)N2CCOC(C)C2)CCOCC1 (stereo not drawn)	-22.89
CCc1ccc(C2COCCN2C(=O)Nc2ccc(C#N)cc2)o1 (stereo not drawn)	-6.805
Cn1ccnc1CN1CCN(c2ncnc3ccsc23)CC1	8.989
Cc1c(CN2CC[C@@H](N3CCC(O)CC3)[C@H](O)C2)[nH]c2ccc(F)cc12	105.6
CCOc1ccc(Cl)c(C(=O)N2CCCSCC2)n1	87.04
CNc1cc2c(nn1)CCN(C(=O)c1cc(C)no1)C2	125.3
COc1cccc(-n2cc(-c3ccnc(N[C@@H](CO)C(C)C)n3)cn2)c1	-10.41
COc1cc(-c2cccc3c2OC(CN)C3)ccc1O (stereo not drawn)	12.42
CC(C)N1c2sc(-c3ccccc3)nc2CC1C(=O)NC1CCCC1 (stereo not drawn)	22.35
O=C(O)C(F)(F)F.c1csc(CN2CCC3(CCCN(c4nncs4)C3)C2)n1 (stereo not drawn)	-3.653
CCC(CC)Cn1ncc(N2CCOCC2)cc1=O	7.831
COc1ccccc1OC1(C(=O)O)CCN(c2ccccn2)CC1	-33.54
O=C(c1cnnn1-c1ccccc1)N1CCCC(c2ccn[nH]2)C1 (stereo not drawn)	106
Cc1nccn1CC1CCCN1S(=O)(=O)Cc1ccon1 (stereo not drawn)	0.377
Cn1cccc1C(=O)N1C[C@@H]2CCN(c3cccnc3)C[C@@H]2C1.O=C(O)C(F)(F)F	-18.75
